Among the data in PubChem BioAssay AID651812 (National Center for Advancing Translational Sciences (NCATS), 2012) are Potency values, retold here.

Hit rate of the full screen: of about 2,100 compounds, about 650 (31%) were called active. About 16% were inconclusive and are not listed. The call rests on the fitted dose curve; in most records, active means well fitted inhibition curve with a large enough effect; inconclusive means small, poorly fitted or top-dose-only effect; inactive means flat fitted curve, though single readings scatter. The list shows a part of the results. A call without a number means that no potency is given here.
Potency means the concentration at half of the fitted maximal effect.

The nature of this assay: qHTS for inhibitors of Vif-A3G interactions: Cherry picks. Further: nearly all actives have a fitted effect of over 80% in size. The conditions noted are these: HeLa A3G-eYFP + Vif (tagged APOBEC3G with the HIV-1 protein that degrades it), 24 h; Potency: eYFP fluorescence increase; series mostly up to 36.9 µM. The procedure, abridged: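 HeLa cells stably expressing A3G-eYFP and Vif, cultured overnight then exposed to compounds at several concentrations for 24 hours at 37 C, 5% CO2; cellular yellow fluorescence (488 nm ex, 500-530 nm em) imaged on Acumen, MG132 positive control.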
A general note: qHTS replaces the single test concentration by a dilution series.
As for `COc1cc(C(=O)Nc2ccc(C)cc2)c2ccccc2n1`, the Potency entry is “inactive”. Turning to `Cc1cc(C)c(C(=O)N(CCN(C)C)CC2CCCN(Cc3ccccc3F)C2)o1` (centres undefined), the Potency result was “inactive”.

In the case of `COc1cc(-c2noc(C)c2/C=C/c2cccc([N+](=O)[O-])c2)cc(OC)c1OC`, the Potency entry was “inactive”. `Cc1cccc(NC(=O)/C(C#N)=C/c2cn(CC(=O)NCc3ccco3)c3ccccc23)c1C`: the Potency entry was “inactive”. For the molecule `COc1ccc(/C=C/c2ccnc3ccccc23)c(OC)c1`, the Potency entry was “inactive”. Under `Nc1c(N(CCC2=CCCCC2)C(=O)c2ccc([N+](=O)[O-])o2)c(=O)[nH]c(=O)n1Cc1ccccc1` stands 18.4 µM (active). As for `Cn1c(=O)c2cc(NC(=O)NCc3ccc(F)cc3)ccc2n1C/C=C/c1ccccc1`, the Potency result is “inactive”.

On to `CN1C(=S)N(c2cccnc2)C(=O)/C1=C\c1ccc(N(C)C)cc1`, for which the Potency was 15.8 µM (active).

As for `Cc1cccc(C(=O)Nc2nnc(C3=COCCO3)o2)c1`, the Potency entry was “inactive”. Take `COc1cccc(Cn2c(-c3nonc3NC(C)=O)nc3ccccc32)c1`: the Potency entry was “inactive”. Regarding `O=C(Cn1ncc(Cl)c(Cl)c1=O)NC(=O)NC1CCCCC1`, the Potency result was “inactive”.

Turning to `Cc1ccc2c(CC(=O)NCc3ccco3)coc2c1C`, the Potency result was “inactive”.

As to `O=C(N/N=C/c1ccc2c(c1)OCO2)c1cc(-c2ccncc2)nc2ccccc12`, the Potency entry was “inactive”. Turning to `Cc1cc(C)cc(NC(=O)/C=C/c2ccc([N+](=O)[O-])s2)c1`, the Potency was 23.1 µM (active). Regarding `CC[n+]1c(C=C2C=C(C)OC(C)=C2)sc2ccccc21`, the Potency was 8.2 µM (active). Consider `Cc1sc(-c2cc3c([nH]c2=O)CC(c2ccccc2)CC3=O)nc1-c1ccc(Cl)cc1` (centres undefined), for which the Potency is 20.6 µM (active). On to `COc1cccc(N2CC(O)=C(c3nc4ccccc4s3)C2=N)c1`, for which the Potency entry is “inactive”. With `COc1ccccc1NC(=O)Cc1ccc(-c2ccccc2)cc1`, the Potency entry is “inactive”. For `CC(C)CN(CC(C)C)c1ccc(/C=C/c2ccnc3ccccc23)cc1`, the Potency was 23.1 µM (active). `COCCN1C(=O)/C(=C/c2ccc(N3CCCC3)cc2)SC1=S`: the Potency was 4.61 µM (active). Take `CCOC(=O)c1[nH]c(C)c(C(=O)Nc2ccc(C)cc2C)c1C`: the Potency entry was “inactive”. With `Cc1ccccc1NC(=O)c1sc2nc3c(c(-c4ccco4)c2c1N)CCC3`, the Potency result was “inactive”. `COCCCN(C(C)=O)c1nc(-c2ccc(OC)cc2)cs1`: the Potency result was “inactive”. Consider `CCOC(=O)c1[nH]c(C)c(C(=O)Nc2ccccc2C)c1C`, for which the Potency result is “inactive”. Turning to `Cc1cc(/C=C/c2ccnc3ccccc23)ccc1N(C)C`, the Potency is 20.6 µM (active). On to `Cc1ccc(-c2nc(SCCOc3ccccc3C)n3[nH]c(=O)cc3n2)cc1`, for which the Potency result is “inactive”.

`COc1cccc2nccc(/C=C/c3ccc(N(C)C)cc3)c12`: the Potency was 20.6 µM (active). In the case of `CCOc1cccc(-n2nnnc2-c2ccc(OC)cc2)c1`, the Potency entry was “inactive”. Under `CCC(C)Sc1cccc(-c2nc3cc(C)ccn3c2NC2CCCCC2)c1` (centres undefined) stands “inactive”; under `CC(=O)Nc1cc(-c2ccccc2CN(C)C)cn2c(-c3ccc(C(C)=O)cc3)cnc12`, “inactive”; under `Cc1ccc([N+](=O)[O-])cc1-c1ccc(/C=C(\C#N)c2[nH]nc(N)c2C#N)o1`, “inactive”. Take `COc1cc(S(=O)(=O)Nc2ccccc2N2CCCCC2)ccc1NC(C)=O`: the Potency result is “inactive”. For the molecule `CN(C)c1ccc(/C=C2/C[N+](C)(C)C/C(=C/c3ccc(N(C)C)cc3)C2=O)cc1`, the Potency is 9.2 µM (active).

Turning to `O=C(NCc1ccccc1)c1cccc2c1C(=O)c1ccc(/C=C/c3ccccc3)cc1S2(=O)=O`, the Potency is 18.4 µM (active). Take `O=C(OCCC12CC3CC(CC(C3)C1)C2)c1ccc(NCc2cc(O)ccc2O)cc1`: the Potency entry is “inactive”. As for `COc1ccc(-c2cnc3c(NC=O)cc(-c4ccccc4)cn23)cc1OC`, the Potency result was “inactive”. `Cn1c(/C=C/c2ccc([N+](=O)[O-])o2)nc2ccccc2c1=O`: the Potency was 18.4 µM (active). With `Nc1c(C(=O)c2ccccc2)sc2nsc(SCCN3CCCC3)c12`, the Potency was 19.8 µM (active). Turning to `Nc1c(C(=O)Nc2nccs2)sc2nc(-c3cccs3)cc(C(F)(F)F)c12`, the Potency is 14 µM (active).

For `COc1cc(/C=C/C(=O)c2ccc(O)cc2)ccc1OCC#N`, the Potency result is “inactive”. Take `CCN(CC)C(=O)Cn1c(C)c(/C=C/c2cc[n+](C)cc2)c2ccccc21`: the Potency is 12.5 µM (active). As to `CCCCN(C(=O)c1ccc([N+](=O)[O-])s1)c1c(N)n(CCCC)c(=O)[nH]c1=O`, the Potency result was “inactive”.

With `COc1ccc2nc(NC(=O)c3ccc([N+](=O)[O-])o3)sc2c1`, the Potency result is “inactive”. As to `CC(=O)N/N=C/c1cc(C(C)C)cc(/C=N/NC(C)=O)c1O`, the Potency was 23.1 µM (active). To `COc1ccc(NC(=O)C2(C)Cc3c(-c4cccc(NC(C)=O)c4)ccnc3O2)cc1` (centres undefined) belongs “inactive”. On to `c1ccc(-c2cccc(-c3ccccn3)n2)nc1`, for which the Potency result was “inactive”.

`COc1ccc(C)cc1Nc1c2c(nc3ccccc13)CCC2`: the Potency result is “inactive”.

On to `COc1cc(/C=C(/C#N)c2nc3ccccc3[nH]2)ccc1OC(=O)c1ccco1`, for which the Potency was 3.53 µM (active). With `CCOc1cc(/C=C2\CCC/C(=C\c3cc(Cl)c(O)c(OCC)c3)C2=O)cc(Cl)c1O`, the Potency was 12.5 µM (active).

`O=C1C=C(Nc2ccc(Cl)cc2Cl)CC(c2ccco2)C1` (centres undefined): the Potency result was “inactive”. Consider `COC(=O)C1C2CC3c4[nH]c5cc(OC)ccc5c4CCN3CC2CC(OC(=O)CC(C)=O)C1OC` (centres undefined), for which the Potency was 18.4 µM (active).

Take `C/C(=N\NC(=O)c1c(Cl)c(C)nn1C)c1ccc(NC(=O)C2CCC2)cc1`: the Potency entry is “inactive”. To `CN1C(=O)C(O)(C2COC(C)(C)CC2=O)c2cc(Br)ccc21` (centres undefined) belongs “inactive”.

`COc1ccc(/C=C2\C(=O)NC(=S)N2C(=O)c2ccc(F)cc2)cc1`: the Potency is 8.2 µM (active). On to `CCN1/C(=C\C=C(C(C)=O)C(C)=O)Sc2ccccc21`, for which the Potency was 20.6 µM (active).

As to `Cc1cc(C(F)(F)F)c2c(N)c(C(=O)Nc3cc(C)on3)sc2n1`, the Potency was 8.2 µM (active). To `CC(C)OC(=O)c1ccc(NCc2cc(O)ccc2O)cc1Cl` belongs “inactive”. On to `COc1cc(C(=O)NCC(=O)N2CCN(S(=O)(=O)c3cc(C)ccc3C)CC2)cc(OC)c1OC`, for which the Potency result is “inactive”. In the case of `CCC(C)n1c(NC(=O)c2ccccc2)c(C#N)c2nc3ccccc3nc21` (centres undefined), the Potency was 18.4 µM (active). In the case of `Cc1ccc(C(=O)c2cc([N+](=O)[O-])ccc2N2CCOCC2)cc1C`, the Potency result is “inactive”.

With `N#C/C(=C/c1ccc2c(c1)OCO2)C(=O)Nc1ccc(O)cc1`, the Potency entry was “inactive”. To `CN1C2CCC1/C(=C/c1cccn1C)C(=O)/C2=C\c1cccn1C` belongs 18.4 µM (active). Turning to `CCOC(=O)c1c(C)nc2sc(C(=O)Nc3ccc(OC)cc3)c(N)c2c1-c1ccc(OC)cc1`, the Potency entry is “inactive”. As for `COc1ccccc1CCC(=O)Nc1ccc2c(c1)c(=O)n(C)n2Cc1ccc(F)cc1`, the Potency result is “inactive”.
